Data on 9 compounds can be found in article PMC11062922 (Nature Chemical Biology, 2023).

The subject of one experiment is FLT3. On the set-up: species or system human, MV4-11 + K-562 + COLO205 + SK-N-BE2 + OVCAR-8. Particulars: read-out: apparent Kd; compound concentrations: 100 nM and 1000 nM (sheet 'Samples'), CATDS: 1; n = 1.
Turning to `Nc1ncnc2c1ncn2-c1ccc(Cl)cc1` [AH2635], the potency estimated from few doses is 1.61 µM.

On to `Cl.NS(=O)(=O)c1cccc(Nc2cc(-c3ccc(F)cc3)n[nH]2)c1` [GW824645A_PKIS2], for which the potency estimated from few doses was 0.342 µM.

`Cl.N#Cc1cccc(Nc2ncc(-c3ccccc3)o2)c1` [GW627834A]: the potency estimated from few doses is 0.344 µM.

In the case of `CC(C)c1ccc2c(c1)NC(=O)/C2=N/Nc1ccc(S(N)(=O)=O)cc1` [GW300653X], the potency estimated from few doses was 0.716 µM.

The experiment is the same for the next values; noted with them: read-out: apparent Kd; compound concentrations:100 nM and 1000 nM (sheet 'Samples'); n = 1.
For the compound `CC(C)c1ccc(Nc2nccc(-c3cnn4ncccc34)n2)cc1` [GW805758X], the potency estimated from few doses was 1.17 µM. In the case of `CN(C)C/C=C/C(=O)Nc1ccc(C(=O)Nc2cccc(Nc3ncc(Cl)c(-c4c[nH]c5ccccc45)n3)c2)cc1` [THZ1], the potency estimated from few doses is 1.31 µM. For `C/C(Nc1ccc(S(N)(=O)=O)cc1)=C1/C(=O)Nc2ccccc21` [GW335962X], the potency estimated from few doses was 0.524 µM.

Turning to `CCS(=O)(=O)c1ccc(OC)c(Nc2ncc(-c3cccc(OC)c3)o2)c1` [GW580509X], the potency estimated from few doses is 1.13 µM. `C[C@@H](Oc1cc(-n2cnc3cc(-c4cnn(C)c4)ccc32)sc1C(N)=O)c1ccccc1Cl` [GSK580432A]: the potency estimated from few doses was 1.3 µM.
